NS1 function inh: blocks influenza NS1 protein function; Potency, µM (highest dose often 46.1 µM), inactives show at the top dose activity, positive = more growth; 270,000 compounds, 0.4% hits; calls by dose curve; note: actives are rising curves; nearly all actives have a fitted effect of over 50% in size
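Recovery from NS1-induced slow growth read by OD600 in budding yeast switched to galactose assay medium (pH 6.0, -URA) at 1:100 dilution. Compound 23 nl per well; the matching strain lacking NS1 serves as control.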
Pf growth 96h: inhibits malaria parasite growth, 96 h; 320,000 compounds, 6.9% hits; AID 504834; Potency, µM (titrated, usually from 28.7 µM), for inactives: top-dose activity change, negative = inhibition, usual class: inhibitors; P. falciparum luciferase reporter growth, 96 h; note: % is set by controls: 0 for no effect and ±100 for the full control effect
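P. falciparum expressing integrated firefly luciferase, in erythrocytes at 2% hematocrit, 0.05% parasitemia, incubated with compounds 96 h at 37 C, 5% CO2. Growth inhibition read as loss of luminescence; two-generation exposure targets delayed-death apicoplast inhibitors.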
Sm TGR block: blocks Schistosoma mansoni thioredoxin glutathione reductase; Q962Y6; purified TGR, DTNB reduction, TNB absorbance 405 nm; Potency, µM (top dose mostly 114 µM), for the others: at the highest dose activity change, negative = inhibition, most hits filed as inhibitors; 360,000 compounds, 3% hits; AID 485364; note: % is set by controls: 0 for no effect and ±100 for the full control effect; nearly all actives have a fitted effect of over 60% in size
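TGR 20 nM + NADPH 100 uM (dispensed conc.), cpd preinc 15 min RT; start with NADPH (500 uM addition) then DTNB (15 mM addition). Kinetic TNB absorbance, 405 nm filter. Four-parameter Hill fit across titration.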
AMA1 RON2 block: disrupts binding of P. falciparum AMA1 to RON2 | Potency, µM (series often up to 58.2 µM), for the others: at the highest dose activity change, negative = inhibition, hits mostly inhibitors | 360,000 compounds, 0.2% hits | AlphaScreen AMA1-biotinylated RON2 peptide binding;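 note: 0% = vehicle wells and -100% = peptide control; nearly all actives have a fitted effect of over 45% in size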
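AMA1 (3D7) with his tag at 25 nM final met compounds first, then biotinylated RON2 peptide at 25 nM; detection used donor plus acceptor beads, 10 µg/mL apiece, read by AlphaScreen after 30 min at room temperature.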
Pf growth 48h: P. falciparum growth inhibition at 48 hours (one generation); 310,000 compounds, 5.9% hits; P. falciparum luciferase growth in erythrocytes, 48 h; Potency, µM (highest dose often 28.7 µM), for inactives: top-dose activity change, negative = inhibition, most hits filed as inhibitors; note: % is set by controls: 0 for no effect and ±100 for the full control effect
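Read-out is firefly luciferase luminescence from an integrated reporter in P. falciparum, so falling signal marks reduced parasite growth. Infected erythrocytes were at 2% hematocrit and 0.1% parasitemia (final) in Albumax-supplemented RPMI 1640.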
Active calls of the source: *; ? = inconclusive; . = no result given. This is a sample that favours compounds with a hit; in the whole collection about 11% have one here. Unless noted, calls come from the whole dose curve; as a rule, active = well fitted curve in the direction sought with a large enough effect; inconclusive = small, poorly fitted or top-dose-only effect, or another doubt; inactive = no such curve, though single readings can be large; an effect the other way counts as inactive or inconclusive. Potency is the fitted concentration of half-maximal effect.

SMILES	NS1 function inh	Pf growth 96h	Sm TGR block	AMA1 RON2 block	Pf growth 48h
Cc1cccc(N2CCN(C(=O)C3CCN(c4nnc(-n5cccc5)s4)CC3)CC2C)c1 (stereo unspecified)	-76.4%	?	-8.1%	-11.1%	13.1µM*
COc1ccc(NC(=O)CN(C)C(=O)c2csc3c2CCCC3)cc1	.	22.9%	-1.1%	-11.3%	-1.2%
CCOC(=O)C1CCCN(c2c(Nc3cccc(C)c3)c(=O)c2=O)C1 (stereo unspecified)	-1.5%	8.28µM*	0.0%	-4.0%	.
O=C(/C=C/c1ccco1)Nc1ccc(F)cc1	.	159.5%	7.08µM*	.	88.1%
Cc1ccc(S(=O)(=O)N(Cc2n[nH]c(=S)n2-c2ccccc2)c2cccc(Cl)c2)cc1	11.3%	-19.3%	0.6%	27.5%	?
Cc1cccc(NC(=O)CSc2nc3nc4c(cc3c(=O)n2-c2ccccc2)CCCC4)c1	6.1%	2.94µM*	-4.4%	-9.3%	5.22µM*
CCC(C(=O)NCCC1=CCCCC1)n1nc(C)c2c(C)n(-c3ccccc3)nc2c1=O (stereo unspecified)	-9.2%	11.7µM*	3.0%	15.9%	?
CC(C)(C)c1ccc(OCC(=O)Nc2ccc(C(=O)Nc3ccccc3C(=O)O)cc2)cc1	0.6%	-16.9%	0.0%	-18.9%	8.5%
Cc1ccccc1-n1nc2c(c1NC(=O)CCCl)CSC2	-0.6%	-11.1%	17.8µM*	-1.2%	-0.9%
CN1C[C@H](CO)C=C2c3cccc4[nH]cc(c34)C[C@H]21	11.9%	?	11.2µM*	24.9%	?
CCc1ccc(NC(=O)C2CCCN(S(=O)(=O)c3cccc4nonc34)C2)cc1 (stereo unspecified)	.	.	-3.7%	.	.
CCN(CC)C(=O)c1ccc(/C=C/c2c[nH]c3ccccc23)[n+](C)c1	7.7%	0.37µM*	-6.4%	-9.2%	0.738µM*
COc1ccccc1-c1cc(C(=O)N2CCc3ccccc3C2)c2ccccc2n1	-4.9%	?	-3.0%	.	?
CCC(C)Sc1cccc(-c2nc3ccc(C)cn3c2NCc2ccccc2)c1 (stereo unspecified)	.	13.1µM*	-26.8%	-4.5%	3.29µM*
CCCCCCn1c(C(C)NC(=O)c2ccco2)nc2ccccc21 (stereo unspecified)	-81.7%	?	39.8µM*	-3.5%	?
Cn1nc(C(C)(C)C)c([N+](=O)[O-])c1C(=O)Nc1cccc2ccccc12	-6.3%	11.7µM*	13.7%	-3.4%	11.7µM*
CN(CC(=O)Nc1c(Cl)cccc1Cl)C(=O)c1ccccc1Cc1ccccc1	.	?	1.0%	5.6%	13.1µM*
O=C(O)c1ccc(CSc2nc3ccccc3[nH]2)cc1	3.7%	?	-9.9%	0.0%	-5.3%
COCC(C)(C)COS(N)(=O)=O	5.7%	7.4%	6.2%	16.1%	20.9%
CC(=O)Nc1ccc(SC[C@H](Cc2ccccc2)N2CCN(CC(C)C)CCC2=O)cc1	-2.3%	4.65µM*	?	22.2%	7.38µM*
Cc1cc(C)n2nc(SCC(=O)N(CCC#N)c3ccc(F)cc3)nc2n1	.	-2.4%	-2.0%	4.5%	26.8%
CCOC(=O)c1ccc(NC(=O)CC2C(=O)N(c3cccc(OC)c3)C(=O)N2Cc2ccc(OC)cc2)cc1 (stereo unspecified)	.	.	7.4%	.	.
CCOC(=O)C1=CNS(=O)(=O)NC1c1ccc(C[C@H](NC(=O)CNC(=O)CCc2ccccc2)C(N)=O)cc1 (stereo partly specified)	.	.	.	9.4%	.
COC(=O)c1ccc(C(=O)NC2CCCc3c2cnn3-c2ccccc2F)nc1 (stereo unspecified)	-7.0%	?	-11.7%	-6.9%	10.6%
CN(C)/C=C(\C=O)c1ncc(C(F)(F)F)cc1Cl	.	?	?	0.0%	103.5%
SMILES	NS1 function inh	Pf growth 96h	Sm TGR block	AMA1 RON2 block	Pf growth 48h
Cc1cccc(NC(c2ccccc2C)c2ccc3ccc(C)nc3c2O)n1 (stereo unspecified)	.	.	3.55µM*	.	.
COc1ccc(-c2csc3nc(-c4cccnc4)nc(Cl)c23)cc1OC	1.7%	6.57µM*	7.7%	13.1%	11.7µM*
CCc1cc(=O)oc2cc(C)cc(O)c12	-99.9%	21.3%	4.9%	-3.9%	.
C=CCN1C(=O)c2ccccc2NC1c1cc(Br)cs1 (stereo unspecified)	4.2%	?	-2.3%	-7.4%	10.4µM*
CC(C)Cn1c(SCC(=O)O)nnc1-c1cccc(S(=O)(=O)N2CCOCC2)c1	.	.	.	-2.9%	.
COc1cc(C(=O)NC2CCCc3c2cnn3-c2ccccc2F)cc(OC)c1OC (stereo unspecified)	1.2%	3.29µM*	1.6%	-5.5%	?
O=C(CCCN1C(=O)/C(=C/c2ccco2)SC1=S)Nc1cccc(C(=O)O)c1	4.2%	13.1µM*	-6.4%	-5.4%	-8.1%
O=C(Nc1ccc2sccc2c1)c1cccc(N2C(=O)CCC2=O)c1	-6.0%	59.8%	1.4%	18.2%	5.2%
Cn1c(SCC(=O)Nc2ccc(Cl)cc2F)nnc1-c1ccco1	-19.2%	?	35.5µM*	-6.4%	-12.9%
OCC1OC([S-])[C@H](O)C(O)C1O.[Au+] (stereo partly specified)	.	4.78µM*	.	.	-21.6%
CC(C)Oc1cccc(C(=O)NC(=S)Nc2ccc(Cl)c(C(=O)O)c2)c1	-52.2%	?	39.8µM*	55.5%	52.2%
COc1ccccc1C=C1C(=O)NC(=S)NC1=O	.	.	.	-7.1%	.
CCN(CC)CCNC(=O)c1ccc(NC(=O)c2ccc(C(=O)c3ccccc3)cc2)cc1	.	10.4µM*	-2.8%	-16.0%	5.86µM*
O=C(Nc1c(Cl)ccc2nsnc12)c1ccc([N+](=O)[O-])o1	-17.9%	?	?	13.6%	?
Cc1ccc(NC(=O)CSc2nn(-c3ccccc3)c(=S)s2)cc1S(=O)(=O)N(C)C	8.5%	3.29µM*	-1.2%	-4.5%	?
C=CC[C@@H](CC(=O)N(CCO)Cc1ccccc1)C(=O)NC[C@H](OC(=O)[C@@H](CC=C)Cc1ccc(F)cc1)c1ccccc1	.	.	.	0.4%	.
COc1ccc(O[C@H]2C=C[C@@H](c3ccccc3)O[C@@H]2COC(=O)CC/C(C)=N/O[C@H](C)c2cn([C@@H]3COC[C@H]3O)nn2)cc1	-6.4%	?	-12.8%	.	14.7µM*
COc1cccc(-c2nc(Oc3cc(C)cc(C)c3)c3ccccc3n2)c1O	-1.1%	-5.5%	-4.6%	.	30.4%
COc1ccccc1CNC(=O)COC(=O)c1nc(Cl)ccc1Cl	.	58.7%	-7.6%	-10.2%	12.1%
COc1ccc([N+](=O)[O-])cc1NCC(=O)Nc1cc(S(=O)(=O)N2CCCCC2)ccc1C	.	?	0.5%	-4.0%	11.7µM*
CCOc1ccc(Nc2nc3c(c(=O)[nH]2)CCCC3)cc1	-0.8%	234.8%	-3.0%	7.9%	2.33µM*
N#C/C(=C\C1=C(N2CCOCC2)C(=C/c2cccc([N+](=O)[O-])c2)/CC1)C(=O)Nc1ccccc1F	-7.4%	9.28µM*	6.9%	-15.0%	?

Screens (PubChem)
